High-throughput results from PubChem BioAssay.
Only a selection was taken, and hits are over-represented in it overall.
NS1 inh – qHTS Assay for Inhibitors of Influenza NS1 Protein Function; Potency, µM (series often up to 46.1 µM), inactives show top-dose activity, positive = more growth; 270,000 compounds, 0.4% hits; AID 2326, 2010; calls by dose curve; also: potency is read from the fitted curve at half-maximal effect; actives are rising curves; nearly all actives have a fitted effect of over 50% in size
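Recovery from NS1-induced slow growth read by OD600 in budding yeast switched to galactose assay medium (pH 6.0, -URA) at 1:100 dilution. Compound 23 nl per well; the matching strain lacking NS1 serves as control.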
Shiga toxin inh – A qHTS for Small Molecule Inhibitors of Shiga Toxin; Vero cells, Shiga toxin protein synthesis inhibition reporter; inhibition, % at 38.7 µM; 290,000 compounds, 9.2% hits; AID 2315, 2010; in the data active = inhibition mostly above about 28%, no sharp cut-off; inactive = mostly below about 43%; also: 0% is about no effect
AmpC inh detg – qHTS Inhibitors of AmpC Beta-Lactamase (assay with detergent). P00811. AmpC hydrolysis of nitrocefin, absorbance 480 nm, 0.01% Triton. Potency, µM (titrated, usually from 114 µM), inactives show at the highest dose activity change, negative = inhibition, actives largely listed as inhibitors. 370,000 compounds, 0.041% hits. AID 485294, 2010;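 also: potency is read from the fitted curve at half-maximal effect; 0% = no-compound wells and -100% = no-enzyme wells; nearly all actives have a fitted effect of over 25% in size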
Target sequence (P00811 whole entry, looked up): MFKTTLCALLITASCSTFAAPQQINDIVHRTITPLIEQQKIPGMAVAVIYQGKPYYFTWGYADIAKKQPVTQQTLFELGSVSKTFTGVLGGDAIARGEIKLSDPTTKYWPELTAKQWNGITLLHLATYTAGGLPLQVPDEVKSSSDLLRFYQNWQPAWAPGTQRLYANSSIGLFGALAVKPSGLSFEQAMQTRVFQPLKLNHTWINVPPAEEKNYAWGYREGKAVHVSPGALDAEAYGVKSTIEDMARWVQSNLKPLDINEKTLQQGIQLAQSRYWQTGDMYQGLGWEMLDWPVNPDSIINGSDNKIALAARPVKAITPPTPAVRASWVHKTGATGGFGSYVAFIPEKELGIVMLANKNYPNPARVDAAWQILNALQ
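AmpC (5.3 nM in the dispensed reagent) in 20 mM phosphate pH 7.0 with 0.01% (detergent screen) or 0.0001% Triton X-100 was preincubated with compounds for 15 min at room temperature. Nitrocefin was then added from an 800 uM solution, and hydrolysis was followed at 480 nm.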
Cycloheximide cs – Cycloheximide Counterscreen for Small Molecule Inhibitors of Shiga Toxin | cell reporter, cycloheximide protein synthesis inhibition counterscreen | max response, % | 300,000 compounds, 12% hits; in the data active = max response mostly above about 13%, no sharp cut-off; inactive = mostly below about 14%; also: read at 38.3 µM for the half of the compounds with a filed dose; 0% is about no effect
AmpC inh no detg – qHTS Inhibitors of AmpC Beta-Lactamase (assay without detergent); AmpC nitrocefin hydrolysis, absorbance 480 nm, 0.0001% Triton; Potency, µM (series often up to 57.1 µM), for inactives: at the highest dose activity change, negative = inhibition, most hits filed as inhibitors; P00811; 330,000 compounds, 0.52% hits;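 also: potency is read from the fitted curve at half-maximal effect; plate controls were no compound for no effect and no enzyme for full effect; nearly all actives have a fitted effect of over 20% in size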
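AmpC (5.3 nM in the dispensed reagent) in 20 mM phosphate pH 7.0 with 0.01% (detergent screen) or 0.0001% Triton X-100 was preincubated with compounds for 15 min at room temperature. Nitrocefin was then added from an 800 uM solution, and hydrolysis was followed at 480 nm.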
Active calls of the source: *; u = inconclusive; x = not tested or not shown; ! = not active in a repeat; [ ] = another dose, or the depositor's remark. Unless noted, calls follow the shape of the dose curve; as a rule, active = well fitted curve in the direction sought with a large enough effect; inconclusive = small, poorly fitted or top-dose-only effect, or another doubt; inactive = no such curve, though single readings can be large; an effect the other way counts as inactive or inconclusive.

SMILES	NS1 inh	Shiga toxin inh	AmpC inh detg	Cycloheximide cs	AmpC inh no detg
COc1ccc2nc(N3CCCC(C(=O)NCCCN4CCN(C)CC4)C3)sc2c1 (stereo unspecified)	3.8%	-2.1	-4.9%	16.2	30.4%
CCOC(=O)c1sc(NC(=O)Nc2ccccc2F)nc1C	-7.6%	75.4*	-1.8%	86.4*	-17.0%
C=C(CCC(=O)c1ccccc1)C(=O)c1ccccc1	-44.5%	4.1	-19.7%	17.2*	-21.8%
O=C(Cn1cnc2ccccc2c1=O)c1ccc(Cl)cc1	-46.9%	120.3*	5.3%	44.2*	-10.9%
COc1cccc(/C=C/c2nc(C#N)c(NCC(C)C)o2)c1	-1.2%	85.5*	4.3%	28.8*	-24.0%
Cn1ncc2c(NCc3ccccc3)ncnc21	-17.4%	7.8	-13.4%	13.1*!	-17.1%
COc1ccc(C(=O)NCc2ccc3c(c2)OCO3)cc1	x	13.2	-7.3%	5.1	-32.3%
Cc1cccc(CSc2nnc(-c3ccccn3)n2N)c1	-12.3%	35.7	-11.4%	17.7*	-6.5%
CCN1CCN(c2ccc(NC(=O)c3ccco3)cc2Cl)CC1	-2.8%	59.0*	u	26.5*	-10.1%
COc1cc(/C=C/c2nc3ccccc3c(=O)[nH]2)cc(Cl)c1O	0.6%	24.9	-12.5%	-3.5	-7.4%
COc1ccc2[nH]cc(CCNS(=O)(=O)c3ccc(F)cc3)c2c1	2.1%	-8.1	6.5%	-1.2	-15.6%
COc1ccc(NC(=O)NNC(=O)c2cc3ccccc3cc2O)cc1	9.9%	-10.8	0.9%	1.1	u
O=C(c1cc(-c2cccc(Cl)c2)on1)N1CCCCC1	x	x	6.8%	x	x
COc1ccc(/C=C/C(=O)Nc2ccccc2)cc1OC	x	126.7*	-1.2%	35.6*	3.6%
Cc1ccccc1C(=O)N/N=C/c1ccsc1C	2.1%	125.0*	0.0%	81.3*	-12.8%
Cc1nn(-c2ccccc2)c(C)c1/C=N/NC(=O)CSc1nnc(SCc2cccc3ccccc23)s1	24.1%	15.6	2.0%	7.3	2.24µM*
COc1ccc(C2CC(c3c(O)cc(C)oc3=O)=NCCS2)c(OC)c1 (stereo unspecified)	6.1%	36.3	u	24.3	31.8%
Cc1cc(C)c2c(N)c(C(=O)Nc3ccc(F)cc3)sc2n1	0.3%	91.8*	-0.2%	44.6*	-11.2%
CCn1c(C(=O)NC2CCC(C)CC2)cc2sccc21 (stereo unspecified)	2.8%	73.4*	-10.1%	37.6*	-25.9%
CCOc1ccc(N(C(=O)c2cc3ccccc3oc2=O)C2C=CS(=O)(=O)C2)cc1 (stereo unspecified)	x	77.9*	-18.9%	27.8*	2.6%
O=C(/C=C/c1ccccc1O)c1ccco1	-65.4%	60.6*	u	30.3*	-24.7%
COc1ccccc1CNCc1ccc(C)cc1	26.8%	-2.2	6.5%	0.3	-16.6%
CCOC(=O)c1c(-c2ccccc2)cn2c(C)cc(C)nc12	-3.0%	70.7*	-7.2%	35.0*	15.2%
C/C(=N\NC(=O)c1ccccc1Cl)c1c(O)n(C2CCCCC2)c(=O)[nH]c1=O	3.1%	35.1*	-3.3%	32.4*	-46.3%
O=C(NCCc1nc2ccccc2[nH]1)/C(=C/c1ccc2c(c1)OCO2)NC(=O)c1ccccc1Cl	17.3%	-4.9	-5.5%	1.1	-35.4%
SMILES	NS1 inh	Shiga toxin inh	AmpC inh detg	Cycloheximide cs	AmpC inh no detg
COc1ccc(/C(C)=N/NC(=O)CNC(=O)c2cccs2)cc1	x	13.7	-12.4%	5.7	-27.4%
COc1ccccc1NC(=O)C1=C(C)Nc2nnnn2C1c1ccc(C(F)(F)F)cc1 (stereo unspecified)	x	x	-0.2%	x	x
c1ccc(CNCC2COc3ccccc3O2)cc1 (stereo unspecified)	-2.2%	49.2*	-13.9%	2.2	-14.4%
Cc1cccc(Nc2ncc3c(n2)CC(C)CC3=O)c1 (stereo unspecified)	-15.3%	112.1*	7.2%	32.9*	-18.4%
CCOC(=O)Nc1ccc(NS(=O)(=O)c2ccc(C)cc2)cc1	-36.7%	-2.6	-9.3%	-1.0	-31.8%
O=c1c2ccccc2ncn1-c1ccc(Cl)cc1	-3.7%	41.7*!	4.7%	28.5*	-14.3%
C=CC[C@@H](CC(=O)N[C@H](CO)Cc1ccccc1)C(=O)N[C@H](COC(=O)[C@@H](CC=C)Cc1ccc(F)cc1)Cc1ccccc1	x	x	x	x	22.7%
Cc1ccc(/C=C/C(=O)NC2CCCCCCC2)o1	-45.4%	73.6*	-10.6%	40.5*	-40.6%
C/C(=N\NC(=O)c1cccc(S(=O)(=O)N2CCCC2)c1)c1cccs1	x	50.0*	-1.3%	19.0*	-28.3%
CCCCC(c1nnnn1Cc1ccco1)N1CCN(c2nc3ccccc3s2)CC1 (stereo unspecified)	-128.2%	62.4*	-14.0%	23.0*	7.1%
O=C1/C(=C/c2ccccn2)SC(=S)N1c1ccc(O)cc1	11.3%	67.1*	-0.9%	29.7*	-43.2%
O=C(NCc1cccnc1)c1ccc(S(=O)(=O)Nc2ccccc2)cc1	x	x	-11.2%	x	-9.5%
COc1ccc(/C=C/C(=O)C(C(N)=O)=C2SCCS2)cc1	-3.4%	49.2*	-4.3%	31.1*	-15.8%
Cc1ccc(N2CCN(C(=O)Nc3cn(CC(C)C)c(=O)c4ccccc34)CC2)c(C)c1	x	x	19.0%	x	x
Cc1cc(C)c(S(=O)(=O)Nc2ccc(-c3ccc(N4CCCCC4)nn3)cc2)cc1C	x	x	24.8%	x	x
COc1nc(Nc2cccc(F)c2)nc(OC)n1	-7.5%	x	-6.1%	20.2*	-9.1%
COc1ccc(CNC(=O)C2CCNCC2)cc1	5.8%	-20.0	-1.9%	-1.0	-13.6%
Cc1ccc(NC2SC(=O)N(Cc3cccc(C(=O)O)c3)C2=O)cc1 (stereo unspecified)	u	20.7	-7.5%	13.6	-3.5%
CC(C)c1ccc(-c2csc3nc[nH]c(=O)c23)cc1	-30.6%	x	u	24.3*	-21.6%
CN(CC(=O)Nc1cccc(F)c1)CC(=O)Nc1cccc(S(=O)(=O)N2CCCCC2)c1	x	x	u	x	-8.5%
N#CCC(=O)N/N=C\c1cccc(OC/C=C/c2ccccc2)c1	26.6%	121.7*	1.5%	52.7*	12.6µM*
COc1cccc(C(=O)CSc2nccn2C)c1	11.5%	96.6*	-10.9%	31.1*	-6.6%
Cc1ccc(-c2cc3ncc(C(=O)c4cc([N+](=O)[O-])ccc4O)cn3n2)cc1	x	x	-5.5%	x	x
COc1cccc(/C=N/NC(=O)CSCC(=O)Nc2ccccc2)c1O	-9.7%	-23.0	0.9%	-4.0	-33.9%
CCNc1ccc(-c2nc(-c3ccncc3)no2)cc1[N+](=O)[O-]	x	x	6.3%	x	x
SMILES	NS1 inh	Shiga toxin inh	AmpC inh detg	Cycloheximide cs	AmpC inh no detg
Cc1cccc(NC(=O)C2CCN(S(=O)(=O)c3cccc4cccnc34)CC2)n1	-13.7%	-14.1	u	4.5	-0.2%
Cc1ccc2nc(SCC(=O)c3ccc4c(c3)OCO4)[nH]c2c1	-12.9%	-11.9	3.5%	-3.1	-48.4%
Cc1ccc2oc(-c3cccc(NC(=O)c4ccc(Br)o4)c3C)nc2c1	-4.4%	69.5*	u	66.0*	-3.0%
O=C(Nc1ccc(SC(F)F)cc1)C1=COCCO1	-3.6%	70.4*	u	34.0*	-18.3%
O=C(OCC(=O)N1CCc2ccccc21)C1=COCCO1	2.7%	56.1*	u	37.5*	3.5%
C/C(=N\NC(=S)NCc1ccccc1)c1ccc(Br)cc1	x	25.2	10.3%	1.7	-26.2%
Cc1cc(C(=O)OCC(=O)c2ccc3c(c2)OCCO3)c(C)o1	-54.4%	113.7*	-10.9%	36.6*	-10.0%
